Shiga inhibitor: A qHTS for Small Molecule Inhibitors of Shiga Toxin; inhibition, % at 38.7 µM; Vero cells, Shiga toxin protein synthesis inhibition reporter; AID 2315, 2010; 290,000 compounds, 9.2% hits; in the data active = inhibition mostly above about 28%, no sharp cut-off; inactive = mostly below about 43%
Pf growth 96h: Primary qHTS for delayed death inhibitors of the malarial parasite plastid, 96 hour incubation | Potency, µM (highest dose often 28.7 µM), usual class: inhibitors | AID 504834, 2011 | P. falciparum luciferase reporter growth, 96 h | 320,000 compounds, 6.9% hits
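Two parasite generations (96 h, 37 C, 5% CO2) of compound exposure in infected erythrocytes (0.05% parasitemia, 2% hematocrit). Luciferase-reporter P. falciparum; decreased luminescence indicates inhibited growth, aimed at apicoplast-acting delayed death.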
CHX counter: Cycloheximide Counterscreen for Small Molecule Inhibitors of Shiga Toxin | cell reporter, cycloheximide protein synthesis inhibition counterscreen | max response, % | AID 2314, 2010 | 300,000 compounds, 12% hits; in the data active = max response mostly above about 13%, no sharp cut-off; inactive = mostly below about 14%; also: read at 38.3 µM for the half of the compounds with a filed dose
LmPK inhibitor: qHTS Assay for Inhibitors of Leishmania Mexicana Pyruvate Kinase (LmPK) | Potency, µM (doses to about 57.5 µM), actives largely listed as inhibitors | Q27686 | purified LmPK, Kinase-Glo ATP luminescence, 1 h | 290,000 compounds, 0.37% hits
Target sequence (Q27686 whole entry, looked up): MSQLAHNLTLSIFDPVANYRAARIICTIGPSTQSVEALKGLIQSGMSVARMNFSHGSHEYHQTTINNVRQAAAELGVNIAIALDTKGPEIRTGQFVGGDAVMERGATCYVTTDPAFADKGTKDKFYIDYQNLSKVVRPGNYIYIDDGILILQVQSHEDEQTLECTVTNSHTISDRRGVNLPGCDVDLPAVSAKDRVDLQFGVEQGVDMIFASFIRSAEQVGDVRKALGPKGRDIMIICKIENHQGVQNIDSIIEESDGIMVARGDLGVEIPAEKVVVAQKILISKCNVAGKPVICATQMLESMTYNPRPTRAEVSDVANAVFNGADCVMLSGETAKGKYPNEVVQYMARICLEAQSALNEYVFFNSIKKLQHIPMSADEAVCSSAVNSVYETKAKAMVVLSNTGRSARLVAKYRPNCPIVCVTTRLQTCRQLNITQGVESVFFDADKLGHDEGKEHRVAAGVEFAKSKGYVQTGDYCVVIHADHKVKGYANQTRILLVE
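In 50 mM imidazole pH 7.2 with 7 mM MgCl2, LmPK (0.1 nM) turned over PEP (0.5 mM) and ADP (0.1 mM) for 1 h at room temperature. Luciferase read-out of ATP.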
Pf growth 48h: Primary qHTS for delayed death inhibitors of the malarial parasite plastid, 48 hour incubation; P. falciparum luciferase growth in erythrocytes, 48 h; Potency, µM (series often up to 28.7 µM), hits mostly inhibitors; 310,000 compounds, 5.9% hits; AID 504832, 2011
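Cell-based growth assay: transgenic P. falciparum expressing firefly luciferase, cultured in red cells within RPMI 1640 containing 0.5% w/v Albumax, 24 mM bicarbonate and gentamycin. A drop in luciferase activity indicates inhibition.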
A number is an active result; – = inactive; ? = inconclusive; · = no result shown; [ ] = dose if it differs, or a comment. This is a sample that favours compounds with a hit; in the whole collection about 22% have one here. Unless noted, calls follow the shape of the dose curve; as a rule, active = well fitted inhibition curve with a large enough effect; inconclusive = small, poorly fitted or top-dose-only effect, or another doubt; inactive = no such curve, though single readings can be large or run the other way.

SMILES	Shiga inhibitor	Pf growth 96h	CHX counter	LmPK inhibitor	Pf growth 48h
COc1ccc2[nH]c(C(=O)NCc3ccccc3)c(C)c2c1	–	–	–	–	–
CCc1nc(-c2cc3ccc(C)cc3[nH]c2=O)no1	–	?	17	–	–
O=CN1CCN(C(=O)c2ccc(-c3nc4ccccc4s3)s2)CC1	123.5	–	42.7	–	–
COc1ccccc1CC1/C(=N/O)C2CCN1CC2 (stereo not given)	–	?	–	–	–
CC(C)(C)C(=O)Nc1ccc(-c2cnco2)cc1	64.5	–	21.3	–	–
COc1ccccc1C(=O)NC1CCCCCCC1	102	?	20	–	?
CCOc1ccc(C(=O)N2CCN=C2SC)cc1OCC	–	–	–	–	?
CC(O)(C#CCN1CCCCC1)c1ccccc1 (stereo not given)	–	–	–	–	–
Cc1ccc(C)c2[nH]c(=O)c(CN(Cc3cccs3)C(=S)NCc3ccco3)cc12	–	–	–	–	10µM
O=C(Nc1ccc(N2CCN(Cc3ccccc3)CC2)cc1)c1ccco1	65	–	13	–	?
Cc1cnn(-c2cc(Oc3ccccc3)ncn2)c1	111.6	–	51.8	–	–
O=c1oc2ccccc2c(NC2CCCCC2)c1NS(=O)(=O)c1ccc(Br)cc1	–	10µM	–	–	–
COc1ccccc1Nc1cc(C(=O)NC2CCCC2)c2ccccc2n1	–	?	–	–	–
Cc1nc(CN(C)Cc2nc(Cc3cccc(F)c3)no2)cs1	–	–	–	–	–
Oc1c(C(Nc2nccs2)c2ccc(C(F)(F)F)cc2)ccc2cccnc12 (stereo not given)	–	–	–	–	0.37µM
COC(=O)c1[nH]c2ccc(C)cc2c1NC(=O)Nc1ccc(OC)cc1	–	–	19.0	–	–
O=C1NC2(CCCCC2)C(=O)N1/N=C/c1ccc(O)cc1O	53.0	?	38.0	–	·
COc1ccc(/C=C/C=C2\NC(=S)NC2=O)cc1	–	–	–	–	–
CCOC(=O)Cc1csc(SCC(=O)N(CC(C)C)c2c(N)n(Cc3ccccc3)c(=O)[nH]c2=O)n1	·	–	·	·	–
COC(=O)N/N=C/c1c(C)nn(-c2cccc(Cl)c2)c1Cl	54.7	?	49.2	–	–
CN(CCOc1ccccc1)C(=O)c1cc(S(=O)(=O)N2CCOCC2)ccc1Cl	·	–	·	·	?
Cc1cccc(Nc2nnc(SCC(=O)Nc3cccnc3Cl)s2)c1	–	?	27	–	–
O=C(O)Cn1cc(/C=C2\C(=O)NC(=O)N(c3ccc(Cl)cc3)C2=O)c2ccccc21	–	–	–	–	?
COc1ccc(C(=O)NC(C)c2ccc(-n3ccnc3)cc2)cc1[N+](=O)[O-] (stereo not given)	–	?	–	–	?
COc1ccccc1/C=N/NC(=O)c1ccc(=O)n(C)c1	–	–	–	–	–
SMILES	Shiga inhibitor	Pf growth 96h	CHX counter	LmPK inhibitor	Pf growth 48h
O=C(O)c1cccc(NC(=S)NC(NC(=O)c2cccc([N+](=O)[O-])c2)C(Cl)(Cl)Cl)c1 (stereo not given)	–	–	11.0	–	–
CCc1ccc2[nH]c(=O)c(CN(CCN(C)C)C(=S)NCc3ccco3)cc2c1	–	–	–	–	?
CCCCCCNC(=O)c1cc(S(=O)(=O)N2CCc3ccccc32)ccc1F	–	?	–	–	–
Cc1nnc2sc(SCC(=O)N3CCCCC3)nn2c1=O	–	0.828µM	–	–	2.62µM
CC(=O)c1ccc(NC(=O)C(C)N2CCN(C/C=C/c3ccccc3)CC2)cc1 (stereo not given)	–	?	–	–	?
CCOc1ccc(-c2noc(CCC(=O)NC3CCCCC3)n2)cc1OC	–	–	–	–	–
CCc1ccc(NC(=O)c2cccnc2)cc1	73	–	32	–	–
CN(C)S(=O)(=O)Nc1ccc(Oc2ccccc2)cc1	–	·	–	–	–
COc1ccc(/C=N\n2nnc3ccccc32)cc1	–	0.41µM	28	–	–
COc1cc(C(=O)Nc2ccc3nc(N4CCN(C)CC4)cc(C)c3c2)cc(OC)c1OC	–	–	–	–	0.329µM
COc1ccc(C2CC(c3ccc4ccccc4c3)=NN2C(=O)CN2C(=O)CCC2=O)cc1 (stereo not given)	–	?	–	–	9.3µM
COc1ccc(NC(=O)COC(=O)C2CCN(S(=O)(=O)c3ccccc3)CC2)cc1Cl	·	–	·	·	–
Cc1ccc(C(=O)Nc2ccccc2C(=O)N2CCCCCC2)cc1	–	–	–	–	–
CC1CCCCN1S(=O)(=O)c1ccc(NC(=O)c2cccc(-n3cnnn3)c2)cc1 (stereo not given)	–	?	–	–	9.3µM
COc1ccc(OCCCCn2c(CO)nc3ccccc32)cc1	–	?	–	–	–
CC(CC(=O)NNC(=O)c1ccncc1)c1ccccc1 (stereo not given)	·	–	·	·	–
O=C(NN=C1CCCC1)c1cc(Br)ccc1O	–	?	23.0	–	–
O=C(O)Cn1c(SCc2ccccc2)nc2ccccc21	–	·	–	–	–
COc1cccc(CC(=O)NNC(=O)c2c(-c3ccccc3)noc2C)c1	–	–	–	–	?
Clc1ccc2c(N3CCCC3)ccnc2c1	–	·	–	–	3.7µM
COc1ccc2c(c1)[nH]c1c(N3CCSCC3)ncnc12	–	6.6µM	–	–	4.7µM
S=C(Nc1cccc(Cl)c1)Nc1cccc2cnccc12	56.3	4.15µM	47.0	–	–
CCOC(=O)c1ccc(NC(=S)NCc2cccnc2)cc1	–	–	12.8	–	–
CCc1ccnc(NC(=O)NS(=O)(=O)c2ccc(C)cc2)c1	–	–	16	–	–
O=C(c1cc(COc2c(F)cccc2F)on1)N1CCN(C2CCCCC2)C(=O)C1	–	?	–	–	?
COc1ccc(C2NC(=S)NC3=C2CCc2cc(OC)ccc23)cc1 (stereo not given)	–	5.9µM	–	–	?
CSc1ccccc1C(=O)N(CC1CCCO1)c1c(N)n(Cc2ccccc2)c(=O)[nH]c1=O (stereo not given)	·	–	·	·	–
O=C(CCN1CCCCC1)Nc1ccc2c(c1)C(=O)c1ccc(NC(=O)CCN3CCCCC3)cc1C2=O	–	·	–	·	·
CN(C(=O)CN1C(=O)C2C3CC(C(Br)C3Br)C2C1=O)C1CCCCC1 (stereo not given)	–	–	–	–	5.9µM
O=C(O)c1ccc(-n2nnnc2Oc2cccc3cccnc23)cc1	–	·	–	–	–

High-throughput results as filed in PubChem BioAssay.
